Source: PubChem BioAssay AID1159580 (chemical genetic matrix, 2015)
Where “and” joins values, the source holds several entries; their conditions need not be identical. Identical values can stand only once. Out of some 5,500 compounds screened, about 2,000 (36%) were called active. Another 18% or so got no clear call; they are omitted. Cut-off read from the data, not from the text of the source: active = normalized growth mostly below about 0.91 (no sharp cut-off); inconclusive = no clear call, values can overlap the other calls; inactive = mostly above about 0.92. Some of the results follow.

Assay: chemical genetic growth profiling, strain panel (AID 1159580);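 note: tested at 20 µM; growth read once vehicle control cultures reached saturation at 30 °C; 1 = growth at the plate median or of vehicle wells; lower values mean less growth of the strain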
Details: growth OD

Measured: normalized growth

CC/C(=C(\c1ccccc1)c1ccc(OCCN(C)C)cc1)c1ccccc1
active: S. cerevisiae deletion strains, locus YKL009W, strain mrt4, hits give low values 0.79 | S. cerevisiae deletion strains, locus YKL160W, strain elf1, hits give low values 0.13 | S. cerevisiae deletion strains, locus YKL190W, strain CNB1, hits give low values 0.045 | S. cerevisiae deletion strains, locus YKR001C, strain vps1, hits give low values 0.064 | S. cerevisiae deletion strains, locus YKR026C, strain gcn3, hits give low values 0.184 | S. cerevisiae deletion strains, locus YKR091W, strain srl3, hits give low values 0.0995 | S. cerevisiae deletion strains, locus YLL001W, strain dnm1, hits give low values 0.0862 | S. cerevisiae deletion strains, locus YLL026W, hits give low values 0.0741 | S. cerevisiae deletion strains, locus YLL041C, strain sdh2, hits give low values 0.115 | S. cerevisiae deletion strains, locus YLR027C, strain aat2, hits give low values 0.0818 | S. cerevisiae deletion strains, locus YLR039C, strain RIC1, hits give low values 0.0749 | S. cerevisiae deletion strains, locus YLR058C, strain SHM2, hits give low values 0.0464 | S. cerevisiae deletion strains, locus YLR102C, strain apc9, hits give low values 0.0601 | S. cerevisiae deletion strains, locus YLR113W, strain HOG1, hits give low values 0.822 | S. cerevisiae deletion strains, locus YLR221C, strain rsa3, hits give low values 0.121 | S. cerevisiae deletion strains, locus YLR258W, strain gsy2, hits give low values 0.0791 | S. cerevisiae deletion strains, locus YLR262C, strain YPT6 (second series), hits give low values 0.182 | S. cerevisiae deletion strains, locus YLR262C, strain YPT6, hits give low values 0.0867 | S. cerevisiae deletion strains, locus YLR268W, strain sec22, hits give low values 0.0695 | S. cerevisiae deletion strains, locus YLR320W, strain mms22, hits give low values 0.171 | S. cerevisiae deletion strains, locus YLR330W, strain CHS5, hits give low values 0.0509 | S. cerevisiae deletion strains, locus YLR342W, strain FKS1 (second series), hits give low values 0.0626 | S. cerevisiae deletion strains, locus YLR342W, strain FKS1, hits give low values 0.0912 | S. cerevisiae deletion strains, locus YLR357W, strain rsc2, hits give low values 0.181 | S. cerevisiae deletion strains, locus YLR370C, strain arc18, hits give low values 0.0663 | S. cerevisiae deletion strains, locus YLR371W, strain rom2, hits give low values 0.0629 | S. cerevisiae deletion strains, locus YLR384C, strain iki3, hits give low values 0.223 | S. cerevisiae deletion strains, locus YLR418C, strain cdc73, hits give low values 0.105 | S. cerevisiae deletion strains, locus YML016C, strain PPZ1, hits give low values 0.0451 | S. cerevisiae deletion strains, locus YML032C, strain rad52, hits give low values 0.0687 | S. cerevisiae deletion strains, locus YML120C, strain ndi1, hits give low values 0.114 | S. cerevisiae deletion strains, locus YML124C, strain tub3, hits give low values 0.0591 | S. cerevisiae deletion strains, locus YMR058W, strain fet3, hits give low values 0.0718 | S. cerevisiae deletion strains, locus YMR078C, strain ctf18, hits give low values 0.0689 | S. cerevisiae deletion strains, locus YMR125W, strain sto1, hits give low values 0.131 | S. cerevisiae deletion strains, locus YMR129W, hits give low values 0.0877 | S. cerevisiae deletion strains, locus YMR205C, strain PFK2, hits give low values 0.172 | S. cerevisiae deletion strains, locus YMR223W, strain ubp8, hits give low values 0.0676 | S. cerevisiae deletion strains, locus YMR231W, strain pep5, hits give low values 0.0689 | S. cerevisiae deletion strains, locus YMR263W, strain SAP30, hits give low values 0.0557 | S. cerevisiae deletion strains, locus YMR307W, strain GAS1, hits give low values 0.103 and 0.123 | S. cerevisiae deletion strains, locus YNL067W, strain RPL9B, hits give low values 0.0484 | S. cerevisiae deletion strains, locus YNL071W, strain lat1, hits give low values 0.165 | S. cerevisiae deletion strains, locus YNL128W, strain TEP1, hits give low values 0.0645 | S. cerevisiae deletion strains, locus YNL153C, strain GIM3, hits give low values 0.0543 | S. cerevisiae deletion strains, locus YNL197C, strain WHI3, hits give low values 0.704 | S. cerevisiae deletion strains, locus YNL209W, strain ssb2, hits give low values 0.1 | S. cerevisiae deletion strains, locus YNL224C, strain SQS1, hits give low values 0.206 | S. cerevisiae deletion strains, locus YNL233W, strain BNI4, hits give low values 0.0506 | S. cerevisiae deletion strains, locus YNL248C, strain rpa49, hits give low values 0.555 | S. cerevisiae deletion strains, locus YNL298W, strain CLA4, hits give low values 0.744 | S. cerevisiae deletion strains, locus YNL307C, strain MCK1, hits give low values 0.0675 | S. cerevisiae deletion strains, locus YNL322C, strain KRE1, hits give low values 0.0467 and 0.567 | S. cerevisiae deletion strains, locus YNR049C, strain mso1, hits give low values 0.0842 | S. cerevisiae deletion strains, locus YNR052C, strain pop2, hits give low values 0.0611 | S. cerevisiae deletion strains, locus YOL006C, strain TOP1, hits give low values 0.0917 | S. cerevisiae deletion strains, locus YOL012C, strain htz1 0.187 | S. cerevisiae deletion strains, locus YOL147C, strain pex11, hits give low values 0.0578 | S. cerevisiae deletion strains, locus YOR001W, strain rrp6, hits give low values 0.431 | S. cerevisiae deletion strains, locus YOR061W, strain CKA2, hits give low values 0.0446 | S. cerevisiae deletion strains, locus YOR069W, strain VPS5, hits give low values 0.0459 | S. cerevisiae deletion strains, locus YOR070C, strain gyp1, hits give low values 0.0646 | S. cerevisiae deletion strains, locus YOR080W, strain dia2, hits give low values 0.408 | S. cerevisiae deletion strains, locus YOR083W, strain WHI5 (second series), hits give low values 0.185 | S. cerevisiae deletion strains, locus YOR083W, strain WHI5, hits give low values 0.0831 | S. cerevisiae deletion strains, locus YOR106W, strain vam3, hits give low values 0.0773 | S. cerevisiae deletion strains, locus YOR136W, strain idh2, hits give low values 0.0725 | S. cerevisiae deletion strains, locus YOR144C, strain elg1, hits give low values 0.0595 | S. cerevisiae deletion strains, locus YOR184W, strain ser1, hits give low values 0.0775 | S. cerevisiae deletion strains, locus YOR265W, strain rbl2, hits give low values 0.0798 | S. cerevisiae deletion strains, locus YOR270C, strain vph1, hits give low values 0.136 | S. cerevisiae deletion strains, locus YOR290C, strain snf2, hits give low values 0.125 | S. cerevisiae deletion strains, locus YOR316C, strain cot1, hits give low values 0.0588 | S. cerevisiae deletion strains, locus YPL051W, strain arl3, hits give low values 0.136 | S. cerevisiae deletion strains, locus YPL055C, strain LGE1, hits give low values 0.0697 | S. cerevisiae deletion strains, locus YPL078C, strain atp4, hits give low values 0.288 | S. cerevisiae deletion strains, locus YPL106C, strain sse1, hits give low values 0.114 | S. cerevisiae deletion strains, locus YPL240C, strain hsp82, hits give low values 0.106 | S. cerevisiae deletion strains, locus YPL241C, strain CIN2, hits give low values 0.0469 | S. cerevisiae deletion strains, locus YPL256C, strain CLN2, hits give low values 0.815 | S. cerevisiae deletion strains, locus YPR119W, strain clb2, hits give low values 0.0696 | S. cerevisiae deletion strains, locus YPR163C, strain tif3, hits give low values 0.0696 | S. cerevisiae deletion strains, locus YPR167C, strain met16, hits give low values 0.0609 | S. cerevisiae deletion strains, strain wtn01, hits give low values 0.0608 | S. cerevisiae strains, strain wild type, hits give low values 0.0464
inactive: S. cerevisiae deletion strains, locus YKL068W, hits give low values 1 | S. cerevisiae deletion strains, locus YKL085W, strain MDH1 (second series), hits give low values 0.952 | S. cerevisiae deletion strains, locus YKL085W, strain MDH1, hits give low values 0.952 | S. cerevisiae deletion strains, locus YNL175C, strain NOP13, hits give low values 0.968 | S. cerevisiae deletion strains, locus YNL183C, strain NPR1, hits give low values 0.901 | S. cerevisiae deletion strains, locus YNL250W, strain rad50, hits give low values 0.999 | S. cerevisiae deletion strains, locus YNL271C, strain bni1, hits give low values 0.953 | S. cerevisiae deletion strains, locus YNL322C, strain KRE1 (second series), hits give low values 1.07 | S. cerevisiae deletion strains, locus YOR231W, strain MKK1, hits give low values 0.894 | S. cerevisiae deletion strains, locus YPR141C, strain kar3, hits give low values 1.04
